Unmarked numbers belong to inactive results. Inconclusive results are not listed. A call without a number means that no potency is given here. Activity calls are given as the source filed them. Unless noted, calls come from the whole dose curve; as a rule, active = well fitted curve in the direction sought with a large enough effect; inconclusive = small, poorly fitted or top-dose-only effect, or another doubt; inactive = no such curve, though single readings can be large; an effect the other way counts as inactive or inconclusive.
Tests used:
[1] = biological target: Cytochrome P450 1A2 (Homo sapiens) (UniProt P05177); assay: p450-cyp1a2 (AID 410; calls by dose curve; note: potency is the fitted concentration of half-maximal effect)
Cytochrome P450 1A2 (Homo sapiens), sequence (P05177 whole entry, looked up): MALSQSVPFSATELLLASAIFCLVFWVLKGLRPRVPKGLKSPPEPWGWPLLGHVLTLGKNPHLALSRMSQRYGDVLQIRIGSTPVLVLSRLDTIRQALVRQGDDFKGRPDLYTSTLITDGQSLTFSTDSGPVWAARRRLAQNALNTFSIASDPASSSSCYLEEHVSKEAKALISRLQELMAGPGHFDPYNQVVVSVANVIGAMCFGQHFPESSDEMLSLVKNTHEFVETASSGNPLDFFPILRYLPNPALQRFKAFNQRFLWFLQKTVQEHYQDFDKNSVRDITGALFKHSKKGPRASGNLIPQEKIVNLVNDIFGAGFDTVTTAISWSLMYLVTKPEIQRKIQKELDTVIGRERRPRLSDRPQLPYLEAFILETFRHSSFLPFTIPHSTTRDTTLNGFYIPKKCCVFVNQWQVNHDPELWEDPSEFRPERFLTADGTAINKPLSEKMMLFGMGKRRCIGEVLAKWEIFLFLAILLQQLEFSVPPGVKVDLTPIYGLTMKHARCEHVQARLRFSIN
In short: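 20nM CYP1A2 with 100uM Luciferin-ME (at Km) in 100mM KPO4; compound preincubated 10 min, NADPH regeneration added, 60 min at room temperature. Luciferin quantified by luminescence after detection reagent; normalized to 57 uM furafylline.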

[2] = biological target: Glucocorticoid receptor (Homo sapiens) (UniProt P04150); assay: GR-GFP Redistribution (AID 450;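 active = compounds whose dose series gives a full or clear partial fitted curve of increased nuclear translocation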; note: potency is the fitted concentration of half-maximal effect); conditions: U2OS GR-GFP nuclear translocation, laser cytometry, 2 h
Glucocorticoid receptor (Homo sapiens), sequence (P04150 whole entry, looked up, the tested form may be a part): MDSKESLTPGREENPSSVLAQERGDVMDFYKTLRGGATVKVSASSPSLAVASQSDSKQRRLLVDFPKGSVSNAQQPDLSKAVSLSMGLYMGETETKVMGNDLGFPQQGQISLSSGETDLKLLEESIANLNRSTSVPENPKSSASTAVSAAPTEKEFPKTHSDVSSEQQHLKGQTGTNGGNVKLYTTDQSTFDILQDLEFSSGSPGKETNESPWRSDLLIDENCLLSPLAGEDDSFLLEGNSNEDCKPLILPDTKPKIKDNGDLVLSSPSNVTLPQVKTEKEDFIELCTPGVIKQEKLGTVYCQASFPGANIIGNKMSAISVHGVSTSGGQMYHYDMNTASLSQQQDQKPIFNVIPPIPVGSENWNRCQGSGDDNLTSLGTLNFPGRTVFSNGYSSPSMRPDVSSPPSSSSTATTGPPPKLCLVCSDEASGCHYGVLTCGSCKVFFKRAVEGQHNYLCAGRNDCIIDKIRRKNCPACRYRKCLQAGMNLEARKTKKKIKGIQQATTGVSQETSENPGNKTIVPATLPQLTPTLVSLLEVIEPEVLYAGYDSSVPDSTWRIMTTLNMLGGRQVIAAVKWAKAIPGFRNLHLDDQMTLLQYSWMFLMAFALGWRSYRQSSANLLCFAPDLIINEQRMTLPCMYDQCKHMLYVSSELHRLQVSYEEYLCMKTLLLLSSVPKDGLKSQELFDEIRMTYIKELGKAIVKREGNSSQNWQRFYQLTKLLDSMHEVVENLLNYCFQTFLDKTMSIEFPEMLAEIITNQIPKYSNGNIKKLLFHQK

[3] = biological target: Glucocorticoid receptor (Homo sapiens) (UniProt P04150); assay: GR-EFC Redistribution (AID 451; calls by dose curve; note: potency is the fitted concentration of half-maximal effect); conditions: CHO-K1 GR-EFC translocation, beta-gal luminescence, 2 h
In short: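 CHO-K1 cells stably expressing nuclear-localized β-gal enzyme acceptor and GR fused C-terminally to the enzyme donor fragment; ligand-driven nuclear translocation restores β-gal by complementation. Compounds titrated up to 46 uM final, 2 h at 37 °C; luminescence read.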

[4] = biological target: Cytochrome P450 2D6 (Homo sapiens) (UniProt P10635); assay: qHTS Assay for Inhibitors and Substrates of Cytochrome P450 2D6 (AID 891); note: potency is the fitted concentration of half-maximal effect; nearly all actives have a fitted effect of over 60% in size
Cytochrome P450 2D6 (Homo sapiens), sequence (P10635 whole entry, looked up): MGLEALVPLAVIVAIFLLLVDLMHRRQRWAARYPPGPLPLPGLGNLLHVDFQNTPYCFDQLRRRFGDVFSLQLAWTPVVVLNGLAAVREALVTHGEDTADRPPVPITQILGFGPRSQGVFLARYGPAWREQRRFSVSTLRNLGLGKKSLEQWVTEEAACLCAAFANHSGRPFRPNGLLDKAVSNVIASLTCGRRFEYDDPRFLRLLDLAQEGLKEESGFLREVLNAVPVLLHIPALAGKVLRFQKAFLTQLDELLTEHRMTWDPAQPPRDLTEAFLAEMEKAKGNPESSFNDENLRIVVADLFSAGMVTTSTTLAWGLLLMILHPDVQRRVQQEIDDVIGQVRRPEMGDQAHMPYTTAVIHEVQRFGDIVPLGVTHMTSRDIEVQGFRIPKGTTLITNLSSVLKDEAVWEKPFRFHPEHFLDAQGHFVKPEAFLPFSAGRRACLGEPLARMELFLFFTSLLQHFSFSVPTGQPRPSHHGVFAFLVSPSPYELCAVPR
In short: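 Human CYP2D6 (5 nM) with 30 uM Luciferin-ME EGE (at Km) in 100 mM KPO4, compound preincubated 10 min, then NADPH regeneration system for 60 min at room temperature. Luciferin read by luminescence; normalized to 1.43 uM quinidine.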

[5] = biological target: DNA dC->dU-editing enzyme APOBEC-3G (Homo sapiens) (UniProt Q9HC16); assay: qHTS for inhibitors of Vif-A3G interactions: Validation (AID 588379)
DNA dC->dU-editing enzyme APOBEC-3G (Homo sapiens), sequence (Q9HC16 whole entry, looked up): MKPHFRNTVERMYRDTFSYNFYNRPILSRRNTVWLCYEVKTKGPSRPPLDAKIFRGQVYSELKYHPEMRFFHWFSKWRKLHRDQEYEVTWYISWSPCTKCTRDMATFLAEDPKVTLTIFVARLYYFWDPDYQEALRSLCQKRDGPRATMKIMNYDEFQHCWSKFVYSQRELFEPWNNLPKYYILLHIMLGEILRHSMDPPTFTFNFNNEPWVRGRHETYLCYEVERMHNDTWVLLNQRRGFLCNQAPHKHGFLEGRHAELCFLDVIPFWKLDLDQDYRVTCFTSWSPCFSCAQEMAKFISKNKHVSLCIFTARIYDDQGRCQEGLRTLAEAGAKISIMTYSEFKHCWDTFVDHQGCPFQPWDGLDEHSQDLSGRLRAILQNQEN
In short: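 HeLa cells stably expressing Vif and A3G-eYFP, 700 cells/well, incubated overnight at 37 deg C, then exposed to compound overnight at 37 deg C. Inhibition of Vif-mediated degradation read as increased yellow fluorescence (Ex 488/Em 500-530) by laser-scanning cytometry.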

[6] = Primary qHTS for small molecule stabilizers of the endoplasmic reticulum resident proteome: Secreted ER Calcium Modulated Protein (SERCaMP) assay (AID 1508630)
In short: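 GLuc-SERCaMP-expressing SH-SY5Y cells, pretreated 16 h with compound, are challenged with thapsigargin to empty ER calcium stores; after 4 h, coelenterazine is added directly to the medium and luminescence is imaged.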

[7] = biological target: Cytochrome P450 3A4 (Homo sapiens) (UniProt P08684); assay: qHTS Assay for Inhibitors and Substrates of Cytochrome P450 3A4 (AID 884); note: potency is the fitted concentration of half-maximal effect; nearly all actives have a fitted effect of over 50% in size
Cytochrome P450 3A4 (Homo sapiens), sequence (P08684 whole entry, looked up): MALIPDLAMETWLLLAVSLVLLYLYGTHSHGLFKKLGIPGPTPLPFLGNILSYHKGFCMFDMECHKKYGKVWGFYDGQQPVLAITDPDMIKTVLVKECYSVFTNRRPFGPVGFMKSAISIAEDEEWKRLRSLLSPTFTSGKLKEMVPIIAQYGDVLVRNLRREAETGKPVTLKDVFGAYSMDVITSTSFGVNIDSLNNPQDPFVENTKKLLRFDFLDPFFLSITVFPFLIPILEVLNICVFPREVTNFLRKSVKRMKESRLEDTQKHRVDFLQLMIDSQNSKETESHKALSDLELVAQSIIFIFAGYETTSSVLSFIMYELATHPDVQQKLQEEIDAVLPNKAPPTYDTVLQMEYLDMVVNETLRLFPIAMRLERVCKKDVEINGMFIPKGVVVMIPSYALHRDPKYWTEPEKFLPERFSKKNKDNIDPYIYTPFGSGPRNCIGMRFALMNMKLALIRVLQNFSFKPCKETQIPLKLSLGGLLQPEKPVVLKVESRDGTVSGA
In short: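 20 nM human CYP3A4 with 25 uM Luciferin-PPXE (at KM) in 200 mM KPO4, preincubated 10 min with compound; NADPH regeneration started a 60 min RT reaction. Luciferin detected by luminescence, normalized to 57 uM ketoconazole as full inhibition.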

[8] = biological target: Cytochrome P450 3A4 (Homo sapiens) (UniProt P08684); assay: qHTS Assay for Activators of Cytochrome P450 3A4 (AID 885); note: nearly all actives have a fitted effect of over 65% in size
In short: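 Steps: enzyme/substrate mix dispensed; compound added, 10 min RT; NADPH regeneration solution added, 60 min RT; luciferin detection buffer stops reaction; 20 min later luminescence measured.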

[9] = Confirmation and Secondary Assay for Modulators of Hemoglobin Beta Chain Splicing at IVS2 654 locus (AID 910);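 note: per-well total GFP intensity by laser scanning cytometry after 2-day treatment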
In short: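 HeLa cells stably carrying EGFP interrupted by mutant beta-globin IVS2-654 intron (CMV-driven) were treated with compound for 2 days at 37C; corrected splicing was scored as total peak GFP intensity per well (488 nm excitation, 500-520 nm emission).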

[10] = Confirmation and Secondary Assay for Modulators of Hemoglobin Beta Chain Splicing at IVS2 705 locus (AID 930);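 note: HeLa cells stably expressing the EGFP-705 splicing reporter; series mostly up to about 46 µM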
In short: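 HeLa cells stably carrying EGFP interrupted by mutant beta-globin IVS2-705 intron (CMV-driven) were seeded at 500 cells/well, treated next day with compound for 2 days at 37C; corrected splicing restores EGFP, read as total peak GFP intensity per well.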

Row | Structure (SMILES) | Potency [1] | Potency [2] [µM] | Potency [3] [µM] | Potency [4] | outcome [5] | outcome [6] | Potency [7] | Potency [8] | Potency [9] | Potency [10]
1 | CCCN(C/C=C\I)[C@@H]1CCc2ccc(O)cc2C1 | 25.1 µM (active) | > 46 | > 46 | 0.0158 µM (active) | inactive | inactive |  |  |  | 
2 | COc1cc2occc2c2oc(=O)ccc12 |  |  |  |  |  | inactive | 12.6 µM (active) | inactive | inactive | inactive

Source: PubChem BioAssay (NCATS)
